CCT modulator = cytosolic chaperonin activity modulation. hit rate 0.3% among 360,000. activity change, % (no concentration beside the values), hits read low. AID 651819. purified chaperonin ATPase assay, HTRF ADP detection, 30 min; in the data active = activity change below about -30%
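TRiC (40 or 20 nM final, by batch activity) in 30 mM Tris pH 7.4, 100 mM KCl, 5 mM MgCl2, 1 mM DTT was treated with compound at 76 uM single dose, then 10 uM ATP, 30 min at 37 °C. ADP was read by HTRF Transcreener.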
G9a block = G9a (human) methyltransferase inhibition; Potency, µM (doses to about 102 µM), for the others: at the highest dose activity, negative = inhibition, actives largely listed as inhibitors; G9a H3K9 monomethylation, AlphaScreen, 2 h; hit rate 8.8% among 350,000; Q96KQ7; also: potency is read from the fitted curve at half-maximal effect; nearly all actives have a fitted effect of over 75% in size
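AlphaScreen detection with an anti-monomethyl H3K9 antibody quantified product after a 2 h room-temperature reaction containing 500 nM biotinylated H3K9 peptide, 20 µM SAM and 20 nM enzyme, which had been preincubated 15 min with compound.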
VDR inh = vitamin D3 receptor (human) inhibition. P11473. VDR-SRC2-3 peptide fluorescence polarization, 2 h. Potency, µM, inactives show max response, negative = inhibition, usual class: inhibitors. hit rate 0.93% among 400,000. AID 504847; also: potency is read from the fitted curve at half-maximal effect
Target sequence (P11473 whole entry, looked up): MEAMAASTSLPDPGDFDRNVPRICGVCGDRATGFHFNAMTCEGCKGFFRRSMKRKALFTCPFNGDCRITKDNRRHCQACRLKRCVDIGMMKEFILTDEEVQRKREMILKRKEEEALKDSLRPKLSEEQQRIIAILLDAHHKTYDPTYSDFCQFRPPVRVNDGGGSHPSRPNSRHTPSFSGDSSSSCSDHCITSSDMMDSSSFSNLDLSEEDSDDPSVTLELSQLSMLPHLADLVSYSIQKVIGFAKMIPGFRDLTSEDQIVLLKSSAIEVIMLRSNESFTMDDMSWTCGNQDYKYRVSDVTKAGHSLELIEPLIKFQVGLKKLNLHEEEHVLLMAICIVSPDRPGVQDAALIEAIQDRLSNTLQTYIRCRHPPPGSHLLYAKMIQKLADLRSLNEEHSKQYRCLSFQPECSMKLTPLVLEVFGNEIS
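After 23 nl compound addition and a short centrifugation, plates sat for 2 hours at ambient temperature; polarization of fluorescence then indicated loss of VDR binding to peptide SRC2-3.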
Mm-Cpn inhibitor = inhibitors of Methanococcus maripaludis chaperonin TRiC (MmCpn) | purified Mm-Cpn ATPase, ADP Transcreener TR-FRET | Potency, µM (titrated, usually from 76.9 µM), for inactives: top-dose activity, negative = inhibition, usual class: inhibitors | hit rate 0.031% among 330,000 | AID 504842; also: potency is read from the fitted curve at half-maximal effect; nearly all actives have a fitted effect of over 80% in size
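TR-FRET (320 nm excitation; 590 and 665 nm emission) reports ADP made from 10 uM ATP by 25 nM enzyme; compounds were preincubated 10 min, reaction run 30 min, both at 37°C.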
PLK1 PBD inh = inhibitors of human PLK1 polo-box domain binding. P53350. Plk1 PBD binding of FITC phosphopeptide, fluorescence polarization. Potency, µM, without a hit: max response, negative = inhibition, most hits filed as inhibitors. hit rate 2.8% among 360,000. AID 720504; also: potency is read from the fitted curve at half-maximal effect; series mostly up to about 57 µM; nearly all actives have a fitted effect of over 65% in size
Sfp PPTase inh = blocks B. subtilis Sfp PPTase activity | Q9F4F7 | Biochemical Sfp PPTase activity, qHTS | Potency, µM, without a hit: largest response in the series, negative = inhibition, usual class: inhibitors | hit rate 3.5% among 310,000;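 also: the enzyme is Sfp with the accession as filed and its product quenches rhodamine fluorescence; potency is read from the fitted curve at half-maximal effect; 0% = enzyme reaction without inhibitor and -100% = no enzyme wells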
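Step 1, compound plus 15 nM Sfp-PPTase, 15 min, room temperature. Step 2, add rhodamine-CoA (5 uM) and BHQ-2-YbbR (12.5 uM). Step 3, read 525/598 nm fluorescence at 0 and 30 min.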
An asterisk follows results filed as active; ? = inconclusive; . = not tested or not shown; [ ] = remark or other dose. An excerpt weighted towards active compounds, which were near 10% of everything screened. Unless noted, calls follow the shape of the dose curve; as a rule, active = well fitted curve in the direction sought with a large enough effect; inconclusive = small, poorly fitted or top-dose-only effect, or another doubt; inactive = no such curve, though single readings can be large; an effect the other way counts as inactive or inconclusive. Unless noted, % is scaled to controls: 0 for no effect and ±100 for the full control effect.

SMILES	CCT modulator	G9a block	VDR inh	Mm-Cpn inhibitor	PLK1 PBD inh	Sfp PPTase inh
Cc1nc(N)sc1C(=O)OCC(C)C	0	-10%	-3%	1%	-1%	9%
CN(CC(=O)Nc1ccc(F)cc1)C(=O)Cn1c(=O)oc2ccccc21	0	-6%[12.7 µM]	-5%	0%	6%	.
CCOc1cc(/C=N/Nc2nn3cnnc3c3ccccc23)ccc1O	1	-29%	18%	-10%	-20%	?
O=C1c2ccccc2NC(c2ccccc2O)N1O (configuration not stated)	-1	23%	23%	2%	-10%	-4%
CC(=O)c1cccc(NC(=O)CN2CCc3cc4c(cc3C2)OCCCO4)c1	0	-47%	-11%	-2%	-2%	4%
S=C(NCC1CCCO1)Nc1ccc(Nc2ccccc2)cc1 (configuration not stated)	-1	?	-3%	-1%	?	18%
N#CC1=C(SCC(N)=O)NC2=C(C(=O)c3ccccc32)C1c1ccc(Cl)cc1 (configuration not stated)	1	50µM*	-12%	-3%	?	2%
COc1ccc(Cl)cc1-c1csc(N)n1	1	-7%[0.501 µM]	-20%	-2%	-4%	-12%
FC(F)(F)c1ccc(Cl)c(N/N=C/c2ccc(N3CCOCC3)s2)c1	-2	4µM*	-6%	-1%	-3%	-6%
CCc1ccc(-n2c3nc(=O)[nH]c(=O)c-3cc3c(C)nn(-c4ccccc4)c32)cc1	.	-4%[59 µM]	-24%	.	.	.
CCN1/C(=C/C=C/c2oc3ccc(-c4ccccc4)cc3[n+]2CC)Oc2ccc(-c3ccccc3)cc21	2	.	23%	-4%	-110%	11µM*
CCN(CC)S(=O)(=O)c1ccc2c(c1)N(CC(=O)Nc1ccc(C)cc1C)C(=O)C1CCCN21 (configuration not stated)	.	14µM*	6%	.	.	.
O=[N+]([O-])c1ccc2nc(SCc3ccccc3Cl)sc2c1	-1	?	9%	1%	-5%	7%
NS(=O)(=O)c1ccc(CNC(=S)Nc2ccc(Cl)c(Cl)c2)cc1	-2	45µM*	-8%	-8%	-25%	?
c1ccc(-c2sc3ccccc3c2-c2ccc(OCCN3CCOCC3)cc2)cc1	-4	.	6%	-1%	1%	.
CN(C)/C=N/C(=S)Nc1ccc(F)cc1	1	8%[59 µM]	19%	.	-5%	-3%
COc1cccc(NC(=O)C2CCC(CNS(=O)(=O)c3ccc4c(c3)CCCC(=O)N4)CC2)c1 (configuration not stated)	.	6%[59 µM]	10%	.	.	.
CCC1=C(c2ccc(C)cc2)S(=O)(=O)N=C1N1CCC(C(=O)Nc2ccccc2F)CC1	.	6%[59 µM]	5%	.	.	.
O=C(NCCc1ccccn1)/C(=C/c1ccco1)NC(=O)c1ccccc1	-1	.	14%	0%	0%	?
O=C(/C=C/c1ccccc1)c1ccc(O)cc1	.	-2%[2.33 µM]	45µM*	.	.	-14%
COc1ccc(CN2CCC(N3CC(C)OC(C)C3)CC2)c(OC)c1 (configuration not stated)	2	8.9µM*	6%	-6%	-10%	-25%
O=C(Nc1cccc2nsnc12)c1ccc(-c2cccc(Cl)c2)o1	-2	25µM*	?	-1%	?	25µM*
COc1ccc(CNc2ncncc2-c2ccccc2C(F)(F)F)c(OC)c1	.	2%[0.501 µM]	-19%	.	.	-14%
O=C(Nc1nc2ccccc2s1)c1cc(-c2ccco2)nc2ccccc12	1	?	?	-1%	-22%	45µM*
CNC(=O)c1ccc(NC(=O)CN2c3cccc4cccc(c34)S2(=O)=O)cc1	2	45µM*	-8%	-6%	-10%	.
O=C1Nc2ccccc2SC(c2ccccc2)C1O (configuration not stated)	-2	10µM*	-10%	-2%	?	-12%
O=c1c(C(c2ccc(Br)cc2)c2c(O)nc3n(c2=O)CCCS3)c(O)nc2n1CCCS2	1	?	-15%	0%	?	?
CC1CCCCC1NS(=O)(=O)c1ccc(S(=O)(=O)NCc2ccncc2)cc1 (configuration not stated)	3	18µM*	6%	3%	-2%	4%
COc1ccccc1CNC(=O)CCn1c(=O)c2ccccc2n(CC(=O)Nc2ccc(C)cc2C)c1=O	.	9%[59 µM]	-10%	.	.	.

Screening results as filed in PubChem.
